The results in this text go back to PubChem BioAssay (NCATS).

Experiment [1] is described as follows: qHTS profiling for inhibitors of Plasmodium falciparum (3D7) proliferation (AID 743322).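 Further: infected erythrocytes exposed to compound for 72 h before lysis; 100% = DMSO vehicle wells and 0% = 0.29 µM artemisinin.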 To be noted: P. falciparum 3D7 proliferation; at 28.7 µM (top of the series). The gist of the method: (§1)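 Parasite DNA was quantified by SYBR Green I fluorescence (ex 485, em 535 nm) after overnight lysis in saponin/Triton buffer at room temperature. Cultures at 0.3% parasitemia and 2.5% hematocrit were first exposed to compound for 72 h at 37 C; signals were normalised to artemisinin (0.29 uM) and vehicle wells.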

Experiment [2] can be described thus: qHTS profiling for inhibitors of Plasmodium falciparum (DD2) proliferation (AID 743323). To be noted: lower = more inhibition; at 28.7 µM (top of the series). The gist of the method: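 Parasite DNA quantified by SYBR Green fluorescence (ex 485, em 535 nm) after saponin/Triton lysis and overnight dark incubation. Cultures: 0.3% parasitemia, 2.5% hematocrit, 72 h, 37 C; data scaled between DMSO and 0.29 uM artemisinin.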
(In general: qHTS replaces the single test concentration by a dilution series.)

Experiment [3] is described as follows: qHTS profiling for inhibitors of Plasmodium falciparum (HB3) proliferation (AID 743324; active means well fitted curve in the direction sought with a large enough effect; an effect the other way counts as inactive or inconclusive;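 further: 100% = DMSO vehicle wells and 0% = artemisinin-treated control wells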). Conditions: Plasmodium falciparum HB3 blood-stage proliferation; at 28.7 µM (top of the series). The method in brief: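 SYBR Green fluorescence (485 ex/535 em) of lysed cultures, incubated overnight at room temperature in the dark, quantifies parasite DNA. Infected erythrocytes at 0.3% parasitemia and 2.5% hematocrit were exposed 72 h; values normalized to DMSO and 0.29 uM artemisinin controls.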

The nature of experiment [4]: qHTS profiling of the MIPE4 collection as inhibitors of Plasmodium falciparum (3D7) proliferation (AID 743344).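 Further: scaled between DMSO vehicle wells and 0.29 µM artemisinin as full inhibition.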 Conditions: P. falciparum 3D7 in erythrocytes, SYBR Green DNA fluorescence, 72 h; at 28.5 µM (top of the series) unless noted. The method in brief:
as §1

Experiment [5] can be described thus: qHTS profiling of the MIPE4 collection as inhibitors of Plasmodium falciparum (DD2) proliferation (AID 743345). Conditions: P. falciparum Dd2 in erythrocytes, SYBR Green DNA, 72 h; at 28.5 µM (top of the series) unless noted. The gist of the method: as §1
A short description of experiment [6]: qHTS profiling of the MIPE4 collection as inhibitors of Plasmodium falciparum (DD2) proliferation (Rep 2) (AID 743346). To be noted: P. falciparum Dd2 in erythrocytes, SYBR Green DNA, 72 h; at 28.5 µM (top of the series) unless noted. The method in brief:
as §1

A short description of experiment [7]: qHTS profiling of the MIPE4 collection as inhibitors of Plasmodium falciparum (HB3) proliferation (AID 743347).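 Further: plate controls were DMSO vehicle wells for no effect and artemisinin wells for full effect.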 To be noted: P. falciparum HB3 in erythrocytes, SYBR Green DNA, 72 h; at 28.5 µM (top of the series) unless noted. The method in brief: as §1
The nature of experiment [8]: High-throughput drug toxicity screening in the BPDCN cell line Gen2.2 (AID 1224824).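 Further: cells exposed to compounds for 48 h before reading.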 To be noted: Gen2.2 BPDCN cells; at 45.8 µM (top of the series) unless noted. The gist of the method:
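Seed 500 exponentially growing Gen2.2 cells/well; add compounds by pin tool; incubate 48 h, 37 °C, 5% CO2; add CellTiter-Glo, 15 min RT; read luminescence. % activity vs DMSO (100%) and bortezomib (0%).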

The nature of experiment [9]: High-throughput drug toxicity screening in the BPDCN cell line Cal-1 (AID 1224825). Conditions: Cal-1 BPDCN cell viability, qHTS; at 45.8 µM (top of the series) unless noted. The gist of the method: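 CellTiter-Glo luminescence after 48 h compound exposure; percent activity scaled with DMSO as 100% and bortezomib (9.2 uM final) as 0%. Cal-1 cells seeded at 500/well in RPMI, 10% FBS, no phenol red.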

Experiment [10] is described as follows: qHTS assay for measurement of the activity of small molecule inhibitors on Zika virus induced Caspase-3 activity in human iPSC derived neural progenitor cells (hNPCs) (AID 1224857; active means well fitted curve in the direction sought with a large enough effect; an effect the other way counts as inactive or inconclusive; further: nearly all actives have a fitted effect of over 65% in size; further: potency means the concentration at half of the fitted maximal effect). The method in brief:
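Zika virus (2 FFU/cell) infection of human iPSC-derived NPCs, 6 h, following 1 h compound preincubation. Read-out: Caspase-Glo 3/7 luminescence.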

Experiment [11] is described as follows: qHTS Screen of the MIPE 4.0 Collection Against Ewings Sarcoma (RDES) (AID 1259252; active means well fitted curve in the direction sought with a large enough effect; an effect the other way counts as inactive or inconclusive; further: potency means the concentration at half of the fitted maximal effect; nearly all actives have a fitted effect of over 35% in size). The gist of the method: (§2)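 Log-phase cells in RPMI with 5% FBS attached for 4 h, then received compounds as a titration for 48 h at 37C, 5% CO2. Viability was read by CellTiter-Glo luminescence and normalized to DMSO and no-cell wells.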
Experiment [12] is described as follows: qHTS Screen of the MIPE 4.0 Collection Against Ewings Sarcoma (TC71) (AID 1259253; active means well fitted curve in the direction sought with a large enough effect; an effect the other way counts as inactive or inconclusive; further: nearly all actives have a fitted effect of over 40% in size; further: potency means the concentration at half of the fitted maximal effect). The method in brief:
as §2

Experiment [13] in a line: qHTS Screen of the MIPE 4.0 Collection Against Ewings Sarcoma (EW8) (AID 1259255; active means well fitted curve in the direction sought with a large enough effect; an effect the other way counts as inactive or inconclusive; further: nearly all actives have a fitted effect of over 35% in size; further: potency means the concentration at half of the fitted maximal effect;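 on viability: 100% = DMSO-treated cells and 0% = medium-only wells without cells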). The gist of the method: as §2
The nature of experiment [14]: qHTS Screen of the MIPE 4.0 Collection Against Ewings Sarcoma (TC32) (AID 1259256; active means well fitted curve in the direction sought with a large enough effect; an effect the other way counts as inactive or inconclusive; further: potency means the concentration at half of the fitted maximal effect; nearly all actives have a fitted effect of over 45% in size). The gist of the method: as §2
A short description of experiment [15]: Identifying Small Molecule Inhibitors of Pancreatic Cancer Stem Cells (A2780, Spheroid) (AID 1259357; active means well fitted curve in the direction sought with a large enough effect; an effect the other way counts as inactive or inconclusive; further: potency means the concentration at half of the fitted maximal effect;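 further: spheroids pre-formed over 14 days in stem cell medium on hydrogel; compound exposure lasted 48 h before the ATP luminescence read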). To be noted: Potency: A2780 spheroid viability. The method in brief: (§3)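 Spheroids grown 14 days in stem cell media on hydrogel-coated nonadherent plates; 2D lines seeded directly. Compounds added after 4 h attachment, 48 h at 37C, 5% CO2; CellTiter-Glo luminescence normalized to DMSO (no inhibition) and no-cell wells (full inhibition).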

The nature of experiment [16]: Identifying Small Molecule Inhibitors of Pancreatic Cancer Stem Cells (Panc1, Spheroid) (AID 1259359; active means well fitted curve in the direction sought with a large enough effect; an effect the other way counts as inactive or inconclusive;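 further: potency means the concentration at half of the fitted maximal effect; compound exposure lasted 48 h before reading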). To be noted: Panc1 spheroid cancer stem cell viability. The method in brief:
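Spheroids grown 14 days in stem cell media on nonadherent hydrogel before screening; cells attached 4 h, then compound exposure 48 h at 37C, 5% CO2. CellTiter-Glo luminescence normalized to DMSO (no inhibition) and no-cell wells (full inhibition).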

Experiment [17] is described as follows: Identifying Small Molecule Inhibitors of Pancreatic Cancer Stem Cells (SN12C, Spheroid) (AID 1259360; active means well fitted curve in the direction sought with a large enough effect; an effect the other way counts as inactive or inconclusive; further: potency means the concentration at half of the fitted maximal effect). Conditions: Potency: SN12C spheroid viability. The method in brief: as §3
Experiment [18] is described as follows: qHTS assay for measurement of the activity of small molecule inhibitors on Zika virus induced Caspase-3 activity in human astrocytoma cells (AID 1224859; active means well fitted curve in the direction sought with a large enough effect; an effect the other way counts as inactive or inconclusive;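 further: plate controls were ZIKV-infected untreated cells for no effect and uninfected cells for full effect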). The method in brief: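 Caspase activation in ZIKV-infected SNB-19 cells (2 FFU/cell, 6 h) measured by Caspase-Glo 3/7 luminescence after 30 min RT; compound pre-incubated 1 h; normalised to uninfected and infected controls.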

Inconclusive results are not listed. Active and inactive are the calls of the source. Unless noted, how the calls were made is not given here.

For `CC(=O)N(C)C1(c2ccccc2)CCN(CCC[C@]2(c3ccc(Cl)c(Cl)c3)CCCN(C(=O)c3ccccc3)C2)CC1`, the remaining parasite growth % (stronger effect = lower value) in [1] is -0.589%. In addition, in experiment [2], the activity, percent of control is -0.455%. The remaining proliferation (% of control), lower = more inhibition in experiment [3] was -1.35%. Also, in [4], the parasite growth, % of DMSO control came out at 6.96%. For the same compound, the parasite growth remaining, % of DMSO control (lower = more inhibition) in experiment [5] came to 7.14%. Moreover, the parasite growth, % of control (lower = inhibition) in experiment [6] amounted to 38.7%. Also, in experiment [7], the growth, % of control stood at 7.98%. For the same compound, the cell viability, % of control (lower = more cytotoxic) in experiment [8] amounted to 9.34%. In addition, the viability (% of control) in experiment [9] is 7.8%. The Potency result in [10] was “inactive”. Moreover, the Potency in experiment [11] is 26.4 µM (active); in experiment [12], 20.9 µM (active); in experiment [13], 23.5 µM (active); in [14], 26.4 µM (active); in [15], 18.7 µM (active).

With `COc1cc(N2CCC(N3CCN(C)CC3)CC2)ccc1Nc1ncc(Cl)c(Nc2ccccc2S(=O)(=O)C(C)C)n1`, the remaining parasite growth % (stronger effect = lower value) in experiment [1] was -0.393%. Besides, the activity, percent of control in experiment [2] stood at 0.218%. Besides, the remaining proliferation (% of control), lower = more inhibition in experiment [3] is -1.09%. The parasite growth, % of DMSO control in [4] is 3.8%. The parasite growth remaining, % of DMSO control (lower = more inhibition) in experiment [5] worked out at 7.75%. The growth, % of control in [7] amounted to 7.64%. Further, the cell viability, % of control (lower = more cytotoxic) in experiment [8] is 5.5%. In addition, the viability (% of control) in [9] came to 2.84%. Further, the Potency result in experiment [10] and in experiment [12] was “inactive” throughout. The values for the Potency in experiment [16] and in [17] were 0.418 µM (active) and 20.9 µM (active), respectively.

As for `CC(C)(Cc1ccc2ccccc2c1)NC[C@@H](O)COc1cccc(Cl)c1C#N`, in experiment [4], the parasite growth, % of DMSO control is 89.9%. Also, the parasite growth remaining, % of DMSO control (lower = more inhibition) in [5] came to 98.5%. Besides, in experiment [6], the parasite growth, % of control (lower = inhibition) is 59.5%. The compound also displayed a growth, % of control in experiment [7] of 92%. Further, the cell viability, % of control (lower = more cytotoxic) in experiment [8] came out at 123%. Moreover, the viability (% of control) in experiment [9] came out at 12.4%. In experiment [10], the Potency result was “inactive”. In addition, the Potency in experiment [12] is 16.6 µM (active); in [14] it was 14.8 µM (active).

For `O=C1NC(=O)C(=Cc2cccc(C(F)(F)F)c2)S1`, the parasite growth, % of DMSO control in experiment [4] stood at 88.5%. Also, the parasite growth remaining, % of DMSO control (lower = more inhibition) in [5] amounted to 93.5%. The compound also returned a growth, % of control in experiment [7] of 96.2%. In addition, in [8], the cell viability, % of control (lower = more cytotoxic) came to 128%. Further, the viability (% of control) in experiment [9] stood at 110%. Moreover, the Potency entry in experiment [10] and in experiment [18] was “inactive” throughout.

Regarding `CN1CCN(CCOc2cc(OC3CCOCC3)c3c(Nc4c(Cl)ccc5c4OCO5)ncnc3c2)CC1`, the remaining parasite growth % (stronger effect = lower value) in [1] was 0.208%. Besides, the activity, percent of control in experiment [2] was 1.7%. For the same compound, the remaining proliferation (% of control), lower = more inhibition in experiment [3] is -0.659%. This compound had a parasite growth, % of DMSO control in experiment [4] of 5.31%. The parasite growth remaining, % of DMSO control (lower = more inhibition) in experiment [5] turned out to be 8.1%. Also, the parasite growth, % of control (lower = inhibition) in experiment [6] stood at 7.87%. The growth, % of control in [7] worked out at 6.19%. In experiment [8], the cell viability, % of control (lower = more cytotoxic) amounted to 54.1%. Further, the viability (% of control) in experiment [9] came out at 2.69%. For the same compound, the Potency result in experiment [10] and in [15] was “inactive” in each case. Besides, the Potency in [14] was 29.6 µM (active); in [17], 18.7 µM (active).

Turning to `COc1cc2nc(-c3ccc(N4CCN(C)CC4)cc3)nc(NCCN3CCOCC3)c2cc1OC`, the remaining parasite growth % (stronger effect = lower value) in experiment [1] is -1.55%. Besides, the activity, percent of control in experiment [2] is -0.313%. Moreover, in experiment [3], the remaining proliferation (% of control), lower = more inhibition is -0.898%. This compound yielded a parasite growth, % of DMSO control in experiment [4] of 5.09%. Further, the parasite growth remaining, % of DMSO control (lower = more inhibition) in experiment [5] is 4.83%. The same compound came in with a parasite growth, % of control (lower = inhibition) in experiment [6] of 12.1%. Besides, the growth, % of control in experiment [7] amounted to 2.87%. Also, the cell viability, % of control (lower = more cytotoxic) in experiment [8] is 1.57%. Moreover, the viability (% of control) in experiment [9] worked out at 2.25%. For the same compound, the Potency in [10] was 5.9 µM (active); in experiment [11] it was 0.0166 µM (active); in experiment [12], 0.132 µM (active); in [13], 0.0332 µM (active); in experiment [14], 0.0418 µM (active).

As for `O=c1c(-c2ccc(O)cc2)coc2cc(O)ccc12`, the parasite growth, % of DMSO control in experiment [4] worked out at 100%. In addition, the parasite growth remaining, % of DMSO control (lower = more inhibition) in experiment [5] amounted to 102%. Moreover, in experiment [8], the cell viability, % of control (lower = more cytotoxic) is 119%. Moreover, the viability (% of control) in [9] worked out at 109%. The Potency was 11.2 µM (active) in [10] and 11.8 µM (active) in [11]. For the same compound, the Potency entry in [13] was “inactive”.

`CC(=O)O[C@]1(C(C)=O)CC[C@@H]2[C@@H]3C[C@H](C)C4=CC(=O)CC[C@]4(C)[C@H]3CC[C@@]21C` showed a parasite growth, % of DMSO control in experiment [4] of 24.9%. The parasite growth remaining, % of DMSO control (lower = more inhibition) in [5] came to 89%. Moreover, the parasite growth, % of control (lower = inhibition) in experiment [6] turned out to be 22%. Besides, in [8], the cell viability, % of control (lower = more cytotoxic) stood at 75.1%. Also, in experiment [9], the viability (% of control) was determined as 95.7%. In addition, the Potency result in [10] was “inactive”.
